CYP2C9 act: CYP2C9 (human) activation; P11712; recombinant CYP2C9, luciferin-H conversion, luminescence; hits give high values; factor 1 = untreated enzyme, 0 = blocked; activation factor at 5 µM; 1.4% of 96,000 active;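 active = activation factor of 2 or more for CYP2C9 at a 5 µM dose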
Target sequence (P11712 whole entry, looked up): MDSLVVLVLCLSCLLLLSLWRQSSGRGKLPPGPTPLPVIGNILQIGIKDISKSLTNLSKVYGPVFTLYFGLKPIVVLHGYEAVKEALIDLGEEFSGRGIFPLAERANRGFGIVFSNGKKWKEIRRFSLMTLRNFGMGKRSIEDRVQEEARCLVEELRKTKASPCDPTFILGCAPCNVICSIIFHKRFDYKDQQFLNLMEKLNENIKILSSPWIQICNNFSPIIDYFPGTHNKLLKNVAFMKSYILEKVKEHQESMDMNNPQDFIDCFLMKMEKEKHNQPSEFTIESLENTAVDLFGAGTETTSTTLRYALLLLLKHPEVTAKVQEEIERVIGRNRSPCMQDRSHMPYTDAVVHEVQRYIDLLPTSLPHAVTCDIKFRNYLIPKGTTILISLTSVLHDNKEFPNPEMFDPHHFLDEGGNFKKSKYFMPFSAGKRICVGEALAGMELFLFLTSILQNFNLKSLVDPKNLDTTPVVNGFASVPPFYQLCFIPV
CYP2C19 inhib: blocks human cytochrome P450 2C19. CYP2C19 Supersomes, luciferin-H EGE luminescence, 30 min. inhibition, % at 5 µM. 21% of 96,000 active. AID 778;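 active = CYP2C19 inhibition above a set limit at 5 µM in the primary screen, cut at about 50% in these data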
sEH activator: activators of human soluble epoxide hydrolase; P34913; 0.04% of 91,000 active; purified human sEH enzymatic activity, activator screen; activation, % at 2 µM; in the data active = activation above about 37%
CYP2C19 act: cytochrome P450 2C19 (human) activation; 96,000 tested, under 10 active; P33261; AID 1025; recombinant CYP2C19, luciferin-H EGE luminescence; hits give high values; 0 = fully inhibited enzyme, 1 = untreated enzyme; activation factor at 5 µM;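 active = activation factor of at least 2 at 5 µM in the primary screen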
CYP2C9 inhib: human CYP2C9 inhibition; P11712; CYP2C9 Supersomes, luciferin-H conversion, luminescence; inhibition, % at 5 µM; 20% of 96,000 active; AID 777;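 active = blocking of liver enzyme CYP2C9 beyond about 50% at 5 µM, limit read from the data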
sEH inhibitor: soluble epoxide hydrolase (human) inhibition. recombinant human sEH enzymatic activity assay. inhibition, % at 2 µM. P34913. 0.34% of 91,000 active; in the data active = inhibition above about 80%
Hits are given with their value; n = inactive; x = not tested or not shown. This is a sample that favours compounds with a hit; in the whole collection about 27% have one here.

SMILES | CYP2C9 act | CYP2C19 inhib | sEH activator | CYP2C19 act | CYP2C9 inhib | sEH inhibitor
Cc1ccccc1NC(=O)c1cccc(OCc2c(C)noc2C)c1 | n | n | n | n | n | n
COC(=O)c1cc(Br)c(=O)n(CCN2CCCC2)c1 | n | n | x | n | n | x
CC[C@@H](C(=O)n1nc(C)cc1C)[C@H](NS(=O)(=O)c1ccc(C)cc1)c1ccccc1 | n | n | n | n | n | n
O=C(c1cc(N2CCCCC2)nc2ccccc12)N1CCOCC1 | n | n | n | n | n | n
Clc1ccc(COc2ccccn2)cc1Cl | n | 71 | x | n | n | x
COc1ccc(C(C[N+](=O)[O-])c2c(-c3ccccc3)cc3ccccn23)cc1 (stereo unspecified) | n | 75 | n | n | 74 | n
CCn1c(N)c(C(=O)NC2CCCCC2)sc1=S | x | x | n | x | x | n
CSc1nc(-c2ccco2)nn1S(=O)(=O)c1ccc(C)cc1 | n | 68 | x | n | 70 | x
CCc1ccc(NC(=O)CNC(=O)c2cn(-c3ccccc3OC)c(=O)c3ccccc23)cc1 | n | 98 | n | n | 99 | n
O=C(NNC(=O)c1cc(-c2ccccc2)nc2ccccc12)Nc1cccc(Cl)c1 | n | n | n | n | 75 | n
COc1ccc(S(=O)(=O)N(C)CC(=O)N2CCC(C)CC2)cc1Cl | 2.5 | n | n | n | n | n
C/C(NCc1cccnc1)=C(\C#N)C(=O)NCc1ccccc1 | n | 81.9 | n | n | n | n
c1coc(-c2nn3c(Cn4nnc5ccccc54)nnc3s2)c1 | n | 76 | n | n | n | n
CC(=O)c1cccc(NC2c3ccccc3C(=O)N2Cc2ccc3c(c2)OCO3)c1 (stereo unspecified) | n | n | x | n | 61.1 | x
CCOc1ccc(-c2nc(CSCC(=O)N3CCN(c4cccc(OC)c4)CC3)c(C)o2)cc1 | n | 83.4 | x | n | 94.2 | x
O=C(CSc1nnc(-c2ccco2)c(-c2ccco2)n1)Nc1ccccc1 | n | n | n | n | 73.0 | n
CCOC(=O)c1ccc(CC(=O)c2oc3cc(O)ccc3c2C)o1 | n | n | n | n | 66 | n
CCc1ccc(C2(C)SC(NC(C)=O)=NN2C(C)=O)cc1 (stereo unspecified) | n | 71 | n | n | n | n
Cc1ccc2cc(CN(CC(C)C)C(=O)C3CCCO3)c(=O)[nH]c2c1 (stereo unspecified) | n | n | n | n | n | n
CCSc1nnc(NC(=O)CSc2nc3c(c(=O)n2-c2ccccc2OC)SCC3)s1 | x | x | n | x | x | n
COc1ccc(NC2=C(C(C)=O)C(c3ccc4c(c3)OCO4)C(C(C)=O)C(C)(O)C2)cc1 (stereo unspecified) | n | 72 | x | n | 78 | x
CCOC(=O)C(NC(C)=O)(OCc1ccc(F)cc1)C(F)(F)F (stereo unspecified) | n | 55 | n | n | n | n
Cc1cc2cc3c(cc2nc1SCC(=O)Nc1nc(C)c(C)s1)OCO3 | n | n | n | n | n | n
Cc1ccc(-c2nc3sc4c(c3c(=O)n2N)CCCC4)cc1 | n | n | n | n | 58 | n
CCOC(=O)c1ccc(N2C(=O)c3n[nH]c(C)c3C2c2ccc(OC)cc2)cc1 (stereo unspecified) | n | 90 | n | n | 93 | n
SMILES | CYP2C9 act | CYP2C19 inhib | sEH activator | CYP2C19 act | CYP2C9 inhib | sEH inhibitor
CCn1cc(C(=O)OCC(=O)Nc2ccc(S(=O)(=O)N3CCCC3)cc2)c(=O)c2ccc(C)nc21 | n | n | n | n | 67.7 | n
O=C1N(c2ccc(Cl)c(Cl)c2)CN(Cc2ccccc2)CN1n1cnnc1 | n | n | n | n | n | n
Cc1nc2cc(N3CCN(C)CC3)c(NC(=O)Cc3ccccc3)cc2c(=O)n1Cc1ccccc1 | n | 66.9 | n | n | 66.6 | n
O=C(CN1C(=O)CSC1=O)NC1CCCCC1 | x | x | n | x | x | n
CCN(C(C)=O)c1cccc2ccccc12 | n | n | n | n | n | n
O=C(COC(=O)Cc1cn2ccsc2n1)Nc1nc2ccccc2s1 | n | n | n | n | n | n
CCCCNc1nc(N(C)c2ccccc2)nc(-n2ccnc2)n1 | n | 85.2 | n | n | 83.6 | n
CCOC(=O)N1CCN(C(=O)C(C)(C)Oc2ccc(Cl)cc2)CC1 | n | 73.6 | n | n | 84.4 | n
COc1cc2cc(CN(CCCO)S(=O)(=O)c3ccccc3)c(=O)[nH]c2cc1OC | n | n | x | n | n | x
O=C(Nc1cccc2nsnc12)c1cccs1 | n | n | n | n | n | n
Cc1ccc(CN2CCN(CC3CC4C=CC3C4)CC2)cc1 (stereo unspecified) | n | n | n | n | n | n
COc1ccc(C(=O)COc2ccccc2N2C(=O)C3C4C=CC(C4)C3C2=O)cc1 (stereo unspecified) | n | n | n | n | n | n
O=C1c2ccccc2C(=O)C1c1ccc2ccccc2n1 | n | 82 | x | n | 74 | x
CS(=O)(=O)N1CCC(C(=O)Nc2ccccc2Sc2ccccc2)CC1 | n | n | n | n | n | n
Cn1cc(C(=O)c2ccccc2)cc1-c1nc2ccccc2n1C | n | 83 | n | n | 73 | n
COc1ccc(OC)c(NC(=O)C2CCN(c3cc(-c4ccccc4)nc4ncnn34)CC2)c1 | n | 52 | n | n | n | n
CCn1cnc2cc(NCc3ccncc3)ccc21 | n | n | n | n | 62.5 | n
Cn1c(NC(=O)C2CC2)cc(=O)n(C)c1=O | n | n | n | n | n | n
CCCc1[nH]nc2c1C(c1cccc(OC)c1)C(C#N)=C(N)O2 (stereo unspecified) | n | 73 | n | n | 76 | n
CN(CC(=O)NCCc1ccccc1)S(=O)(=O)c1cccs1 | n | 58.0 | x | n | n | x
O=C(NCCc1ccc(Cl)cc1)C1CCN(S(=O)(=O)c2ccc(-n3cnnn3)cc2)CC1 | n | n | n | n | n | n
CN(C)S(=O)(=O)c1ccc(S(=O)(=O)N2CCCC2)cc1 | n | 62 | n | n | n | n
CC(C)C(=O)Nc1cccc(C(=O)N2CCCCC2C)c1 (stereo unspecified) | n | n | n | n | n | n
COCCn1c(=O)c2c(nc3n2CCN3c2ccc(C)cc2)n(C)c1=O | n | n | n | n | n | n
CCCNC(=O)Cn1nc(C(F)(F)F)c2c1CCCC2 | x | x | n | x | x | n
Cc1ccccc1CNC(=O)c1ccc(CSCc2ccccc2)cc1 | n | n | n | n | n | n

Source: PubChem
